Compound activity deposited in PubChem BioAssay by several laboratories.
GDH-TPI inh: GDH-TPI coupling enzyme inhibitors, primary screen, artefact control for M. tuberculosis FBA inhibitor project, biochemical, absorbance, full deck | 1.2% of 360,000 active | GDH-TPI coupled enzyme counterscreen, NADH absorbance | AID 588335, 2011 | inhibition, % at 4.8 µM;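 further: 0% = DMSO wells and 100% = wells lacking the enzyme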
CCHFV vOTU inh: CCHFV vOTU protease inhibitors, primary screen, biochemical, Pep-AMC substrate, fluorescence. Crimean-Congo hemorrhagic fever virus L polyprotein viral ovarian tumor (vOTU) protease …. inhibition, % at 11.5 µM. 0.55% of 370,000 active. AID 651958, 2012; further: 0% = vehicle wells with enzyme and 100% = no enzyme wells
FBA Mtb inh: Mtb FBA enzyme inhibitors, primary screen, biochemical, fluorescence, strain H37Rv | inhibition, % at 1 µM | purified M. tuberculosis FBA, fluorescence read-out | 2.3% of 360,000 active | Fructose-bisphosphate aldolase (Mycobacterium tuberculosis (strain ATCC 25618 / H37Rv)), …; in the data active means inhibition above about 27%;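 further: 0% = vehicle and 100% = reference inhibitor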
Target sequence (P9WQA3 whole entry, looked up): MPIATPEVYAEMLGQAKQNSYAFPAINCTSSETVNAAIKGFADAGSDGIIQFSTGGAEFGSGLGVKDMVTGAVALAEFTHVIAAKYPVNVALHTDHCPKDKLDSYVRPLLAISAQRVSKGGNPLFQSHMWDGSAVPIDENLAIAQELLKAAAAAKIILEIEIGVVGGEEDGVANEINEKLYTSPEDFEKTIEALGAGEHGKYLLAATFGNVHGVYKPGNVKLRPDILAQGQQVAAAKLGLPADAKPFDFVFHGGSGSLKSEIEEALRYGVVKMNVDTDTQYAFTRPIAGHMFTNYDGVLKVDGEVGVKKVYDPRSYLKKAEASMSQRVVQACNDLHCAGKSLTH
BH1578 lux ind: inducers of Vibrio cholerae quorum light production without autoinducers, primary screen, BH1578 luxS cqsA deficient, single point; activation, % at 18.7 µM; V. cholerae BH1578 lux reporter, luminescence, 6 h; 0.16% of 350,000 active; AID 588436, 2011; in the data active means activation mostly above about 9.7%, no sharp cut-off
Starred values were filed as active, the others as inactive; i = inactive; · = no result shown; + = active, no number. Only some compounds are listed: those with a hit (about 3.9% of all), similar ones and a draw of the others. Unless noted, no stated cut-off is given here; in the data, active means inhibition above about 30%; inactive means the rest.

SMILES | GDH-TPI inh | CCHFV vOTU inh | FBA Mtb inh | BH1578 lux ind
COCCN(C(=O)CSc1nnc(-c2cccc(F)c2)n1N)c1c(N)n(Cc2ccccc2)c(=O)[nH]c1=O | 3.6 | -6.8 | -2.8 | i
C[N+]1(CC(=O)Nc2ccccc2Cl)CCN(C(=O)c2cccs2)CC1 | -5.3 | -7.1 | -2.5 | -0.6
CCS(=O)(=O)Nc1c(C(=O)OC)[nH]c2ccccc12 | 9.5 | 0.0 | 3.6 | i
CC1C(=O)NN=C1C(=O)N/N=C\c1ccc(O)cc1O (centres undefined) | 61.7* | 3.6 | -2.8 | -0.2
N#Cc1nc(-c2cccs2)oc1NCCN1CCOCC1 | 31.6* | -61.5 | 194.9* | 3.8
S=c1nc(-c2ccccc2)n(CCN2CCOCC2)c2c1CCCC2 | 50.6* | 13.6 | 4.4 | -1.0
O=C1c2ccccc2-c2ccc(C(=O)N3CCCCC3)cc21 | 2.5 | -13.3 | -1.0 | -1.4
CN(C)c1ccc(C(=O)Nc2nnc(-c3ccc(Cl)cc3)o2)cc1 | 34.7* | 6.0 | 5.3 | 4.2
CN(C(=O)CN1C(=O)S/C(=C\c2ccc(Cl)cc2)C1=O)C1CCS(=O)(=O)C1 (centres undefined) | 38.3* | -10.5 | 4.8 | -0.2
O=C(CNCc1ccccc1Cl)Nc1cc(S(=O)(=O)N2CCOCC2)ccc1Cl | 3.0 | 9.7 | 3.5 | 0.8
O=C(O)c1cc2ccc3ccccc3c2oc1=O | 10.2 | -123.7 | 196.2* | -0.8
COc1ccccc1CNC(=O)C(C)Sc1ccc(C)cc1 (centres undefined) | -4.4 | 0.2 | -0.7 | -0.2
COc1ccc(C)cc1-n1nnnc1SC/C(O)=C(\C#N)c1nc2ccccc2[nH]1 | 36.4* | 3.9 | -3.1 | -3.0
O=C(O)C1(c2ccc(Cl)cc2)CCC1 | 0.6 | -3.2 | -1.1 | ·
CC(C)NC(=O)c1cc(C2CCCCN2C(=O)c2ccc(Cl)cc2)on1 (centres undefined) | 11.9 | 18.6 | -0.3 | i
N#Cc1c(-c2ccco2)cc(-c2ccccn2)nc1N | 14.9 | -124.4 | 193.8* | 0.3
O=C1CCCC2=C1C(c1ccc(O)cc1)c1c(ccc3ccccc13)N2 (centres undefined) | 4.4 | -78.8 | 160.3* | i
CCc1cc(=O)oc2c(C)c(OCC(=O)NCCCN3CCOCC3)ccc12 | 11.8 | 1.6 | 19.3 | -0.3
O=C(Nc1ccc2nn(-c3ccccc3)nc2c1)c1cccnc1 | 34.6* | 7.7 | -1.1 | i
COc1ccc(CC(=O)Nc2cccc(SC)c2)cc1OC | -3.4 | -2.4 | 0.3 | 1.5
CSc1ccc(/C=C(\NC(=O)c2ccccc2)C(=O)NN)cc1 | 13.8 | 10.0 | 1.3 | -0.2
COc1ccc2nc(NC(=O)CCn3cccc3)sc2c1 | -10.0 | -2.5 | -0.6 | -0.1
CCOCCCNC(c1ccccc1)c1ccncc1 (centres undefined) | -6.6 | -2.5 | 0.3 | -0.3
O=S(=O)(Nc1ccc(-c2nc3cccnc3s2)cc1)c1cccs1 | 15.3 | -250.3 | + | -0.6
CCn1c(=O)c(=O)[nH]c2cc(C(=O)NC3CCCc4ccccc43)ccc21 (centres undefined) | 30.6* | -0.6 | 4.7 | -0.3
SMILES | GDH-TPI inh | CCHFV vOTU inh | FBA Mtb inh | BH1578 lux ind
COc1cc(OC)cc(C(=O)NC2CC(C)(C)NC(C)(C)C2)c1 | 14.3 | -9.8 | + | 0.9
O=C(NCC1CC1)NC(=O)c1ccccc1F | · | -1.6 | 1.2 | ·
Cc1cccc(NC(=S)NC(=O)/C=C/c2ccco2)n1 | 33.3* | 18.9 | -1.8 | i
COc1cc(/C=N/Nc2nn3cnnc3c3ccccc23)ccc1O | 31.8* | -3.6 | -0.7 | -2.7
COc1ccc(CSC2=C(C#N)C(=O)NC3(CCCCC3)S2)cc1 | 34.2* | 19.5 | -3.4 | i
O=C(Nc1ccc(NC(=S)NC(=O)C(c2ccccc2)c2ccccc2)cc1)c1ccccc1 | 18.9 | 2.4 | -2.1 | i
CCOc1cc(/C=N/Nc2nn3cnnc3c3ccccc23)ccc1O | 32.1* | 25.2 | -0.8 | 0.6
